Experimental data as given in PubChem BioAssay AID1159580 (chemical genetic matrix, 2015).
Screen size: about 5,500 compounds; about 2,000 (36%) were called active. Not shown: some 18% with an inconclusive outcome. Rule as the data show it: active = normalized growth mostly below about 0.91 (no sharp cut-off); inconclusive = no clear call, values can overlap the other calls; inactive = mostly above about 0.92. Some of the results follow.

Experiment: chemical genetic growth profiling, strain panel (AID 1159580);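 also: tested at 20 µM; growth read once vehicle control cultures reached saturation at 30 °C; 1 = growth at the plate median or of vehicle wells; lower values mean less growth of the strain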
Settings: growth OD
[1] = S. cerevisiae deletion strains, locus YAL040C, strain CLN3, stronger effect = lower value
[2] = S. cerevisiae deletion strains, locus YCL061C, strain MRC1 (second series), stronger effect = lower value
[3] = S. cerevisiae deletion strains, locus YDR363W, strain ESC2, stronger effect = lower value
[4] = S. cerevisiae deletion strains, locus YER002W, strain NOP16, stronger effect = lower value
[5] = S. cerevisiae deletion strains, locus YJR075W, strain HOC1, stronger effect = lower value
[6] = S. cerevisiae deletion strains, locus YMR263W, strain SAP30, stronger effect = lower value
[7] = S. cerevisiae deletion strains, locus YMR307W, strain GAS1, stronger effect = lower value
[8] = S. cerevisiae deletion strains, locus YNL153C, strain GIM3, stronger effect = lower value
[9] = S. cerevisiae deletion strains, locus YNL175C, strain NOP13, stronger effect = lower value
[10] = S. cerevisiae deletion strains, locus YNL197C, strain WHI3, stronger effect = lower value
[11] = S. cerevisiae deletion strains, locus YNL224C, strain SQS1, stronger effect = lower value
[12] = S. cerevisiae deletion strains, locus YNL322C, strain KRE1, stronger effect = lower value
[13] = S. cerevisiae deletion strains, locus YOR083W, strain WHI5 (second series), stronger effect = lower value
[14] = S. cerevisiae deletion strains, locus YPL241C, strain CIN2, stronger effect = lower value
[15] = S. cerevisiae deletion strains, locus YAL013W, strain DEP1, stronger effect = lower value
[16] = S. cerevisiae deletion strains, locus YBR229C, strain ROT2, stronger effect = lower value
[17] = S. cerevisiae deletion strains, locus YDL101C, strain DUN1, stronger effect = lower value
[18] = S. cerevisiae deletion strains, locus YGR078C, strain PAC10, stronger effect = lower value
[19] = S. cerevisiae deletion strains, locus YLR039C, strain RIC1, stronger effect = lower value
[20] = S. cerevisiae deletion strains, locus YLR262C, strain YPT6, stronger effect = lower value
[21] = S. cerevisiae deletion strains, locus YPL055C, strain LGE1, stronger effect = lower value

Measured: normalized growth

NCC1OC(O[C@@H]2[C@H](O)C(OC3C(O)C(N)CC(N)C3OC3OC(CO)C(O)C(O)C3N)O[C@@H]2CO)C(N)C(O)C1O (stereo partly drawn)
inactive: [1] 1.07 | [2] 1 | [3] 1.02 | [4] 1.02 | [5] 1 | [6] 0.997 | [7] 1 | S. cerevisiae deletion strains, locus YNL128W, strain TEP1, stronger effect = lower value 1.01 | [8] 1.03 | [9] 1.01 | [10] 1.01 | [11] 1.01 | [12] 0.993 | [13] 1.02 | [14] 1

CCc1cc2c(cc1C(=O)CC1(O)C(=O)Nc3ccc(Br)cc31)C(C)(C)CCC2(C)C (stereo not drawn)
inactive: [15] 1.01 | [16] 1.01 | S. cerevisiae deletion strains, locus YCL061C, strain MRC1, stronger effect = lower value 1.02 | [17] 1.02 | S. cerevisiae deletion strains, locus YDL134C, strain PPH21, stronger effect = lower value 1.01 | S. cerevisiae deletion strains, locus YDR150W, strain NUM1, stronger effect = lower value 0.953 | S. cerevisiae deletion strains, locus YEL061C, strain CIN8, stronger effect = lower value 0.978 | [18] 1.02 | S. cerevisiae deletion strains, locus YHR030C, strain SLT2, stronger effect = lower value 1.02 | S. cerevisiae deletion strains, locus YHR087W, strain rtc3, stronger effect = lower value 0.961 | S. cerevisiae deletion strains, locus YJR043C, strain POL32, stronger effect = lower value 1.01 | [5] 0.979 | [19] 1.03 | S. cerevisiae deletion strains, locus YLR058C, strain SHM2 (second series), stronger effect = lower value 1.01 | S. cerevisiae deletion strains, locus YLR085C, strain ARP6, stronger effect = lower value 1.02 | [20] 1.01 | S. cerevisiae deletion strains, locus YML094W, strain GIM5, stronger effect = lower value 0.997 | S. cerevisiae deletion strains, locus YMR219W, strain ESC1, stronger effect = lower value 1 | [6] 1.06 | [7] 0.959 | [8] 1.01 | S. cerevisiae deletion strains, locus YNL298W, strain CLA4 (second series), stronger effect = lower value 0.998 | [12] 1.01 | S. cerevisiae deletion strains, locus YNR030W, strain Alg12, stronger effect = lower value 1.01 | [21] 0.921 | [14] 1.02 | S. cerevisiae deletion strains, locus YPR135W, strain CTF4, stronger effect = lower value 1.06

CC(C)C(=O)c1c(C(C)C)nn2ccccc12
inactive: [15] 0.972 | [1] 1.06 | [2] 0.985 | [3] 0.995 | [4] 0.983 | [18] 0.984 | S. cerevisiae deletion strains, locus YGR229C, strain SMI1, stronger effect = lower value 0.942 | [5] 0.991 | [9] 0.985 | [10] 0.985 | [11] 0.962 | [12] 0.985 | [13] 0.936 | [21] 0.967

CC1=CCC2C3(C)C1=CC(=O)OC3CC1C(C)(C)CC(O)C(O)C12C (stereo not drawn)
inactive: S. cerevisiae deletion strains, locus YBR021W, strain FUR4, stronger effect = lower value 0.993 | [16] 1.02 | S. cerevisiae deletion strains, locus YCL029C, strain bik1, stronger effect = lower value 1 | S. cerevisiae deletion strains, locus YDL035C, strain GPR1, stronger effect = lower value 1.06 | S. cerevisiae deletion strains, locus YDL074C, strain BRE1, stronger effect = lower value 1.07 | [17] 1.01 | S. cerevisiae deletion strains, locus YDL185W, strain tfp1, stronger effect = lower value 0.996 | S. cerevisiae deletion strains, locus YDL192W, strain arf1, stronger effect = lower value 1.01 | S. cerevisiae deletion strains, locus YDR101C, strain arx1, stronger effect = lower value 1.02 | S. cerevisiae deletion strains, locus YDR162C, strain NBP2, stronger effect = lower value 1.02 | S. cerevisiae deletion strains, locus YDR318W, strain mcm21, stronger effect = lower value 0.981 | S. cerevisiae deletion strains, locus YDR388W, stronger effect = lower value 0.994 | S. cerevisiae deletion strains, locus YDR502C, strain sam2, stronger effect = lower value 0.998 | S. cerevisiae deletion strains, locus YER110C, stronger effect = lower value 0.991 | S. cerevisiae deletion strains, locus YER155C, strain BEM2, stronger effect = lower value 1 | S. cerevisiae deletion strains, locus YER167W, strain BCK2, stronger effect = lower value 1.03 | S. cerevisiae deletion strains, locus YGL078C, strain dbp3, stronger effect = lower value 1 | S. cerevisiae deletion strains, locus YGL086W, strain mad1, stronger effect = lower value 0.995 | S. cerevisiae deletion strains, locus YGL248W, strain PDE1, stronger effect = lower value 1.01 | S. cerevisiae deletion strains, locus YGR135W, strain pre9, stronger effect = lower value 0.979 | S. cerevisiae deletion strains, locus YGR252W, strain gcn5, stronger effect = lower value 0.96 | S. cerevisiae deletion strains, locus YHR079C, strain IRE1 (second series), stronger effect = lower value 0.989 | S. cerevisiae deletion strains, locus YHR094C, strain hxt1, stronger effect = lower value 0.99 | S. cerevisiae deletion strains, locus YHR129C, strain ARP1, stronger effect = lower value 1.01 | S. cerevisiae deletion strains, locus YHR200W, strain rpn10, stronger effect = lower value 0.983 | S. cerevisiae deletion strains, locus YIL066C, strain RNR3, stronger effect = lower value 1.05 | S. cerevisiae deletion strains, locus YIL073C, strain SPO22, stronger effect = lower value 1 | S. cerevisiae deletion strains, locus YIL125W, strain kgd1, stronger effect = lower value 1.01 | S. cerevisiae deletion strains, locus YIR030C, strain dcg1, stronger effect = lower value 0.986 | S. cerevisiae deletion strains, locus YJL095W, strain BCK1, stronger effect = lower value 1.03 | S. cerevisiae deletion strains, locus YJL134W, strain LCB3, stronger effect = lower value 1.01 | S. cerevisiae deletion strains, locus YJL168C, strain set2, stronger effect = lower value 0.991 | S. cerevisiae deletion strains, locus YJL187C, strain SWE1 (second series), stronger effect = lower value 1 | S. cerevisiae deletion strains, locus YKL009W, strain mrt4, stronger effect = lower value 1.05 | S. cerevisiae deletion strains, locus YKL068W, stronger effect = lower value 0.993 | S. cerevisiae deletion strains, locus YKL085W, strain MDH1 (second series), stronger effect = lower value 0.991 | S. cerevisiae deletion strains, locus YKL085W, strain MDH1, stronger effect = lower value 0.991 | S. cerevisiae deletion strains, locus YKL190W, strain CNB1, stronger effect = lower value 1.01 | S. cerevisiae deletion strains, locus YKR001C, strain vps1, stronger effect = lower value 1.02 | [19] 1.12 | S. cerevisiae deletion strains, locus YLR058C, strain SHM2, stronger effect = lower value 1.04 | S. cerevisiae deletion strains, locus YLR102C, strain apc9, stronger effect = lower value 0.991 | [20] 1.17 | S. cerevisiae deletion strains, locus YLR268W, strain sec22, stronger effect = lower value 1.03 | S. cerevisiae deletion strains, locus YLR330W, strain CHS5, stronger effect = lower value 1.01 | S. cerevisiae deletion strains, locus YLR371W, strain rom2, stronger effect = lower value 1 | S. cerevisiae deletion strains, locus YLR418C, strain cdc73, stronger effect = lower value 0.97 | S. cerevisiae deletion strains, locus YML016C, strain PPZ1, stronger effect = lower value 1.01 | S. cerevisiae deletion strains, locus YML032C, strain rad52, stronger effect = lower value 1 | S. cerevisiae deletion strains, locus YML124C, strain tub3, stronger effect = lower value 0.993 | S. cerevisiae deletion strains, locus YMR078C, strain ctf18, stronger effect = lower value 0.99 | S. cerevisiae deletion strains, locus YMR223W, strain ubp8, stronger effect = lower value 0.989 | [6] 1.01 | [7] 1.09 | S. cerevisiae deletion strains, locus YNL067W, strain RPL9B, stronger effect = lower value 0.997 | [8] 1.01 | S. cerevisiae deletion strains, locus YNL233W, strain BNI4, stronger effect = lower value 0.999 | S. cerevisiae deletion strains, locus YNL250W, strain rad50, stronger effect = lower value 0.962 | S. cerevisiae deletion strains, locus YNL271C, strain bni1, stronger effect = lower value 1 | S. cerevisiae deletion strains, locus YNL298W, strain CLA4, stronger effect = lower value 1.01 | S. cerevisiae deletion strains, locus YNL307C, strain MCK1, stronger effect = lower value 0.999 | S. cerevisiae deletion strains, locus YNR052C, strain pop2, stronger effect = lower value 0.998 | S. cerevisiae deletion strains, locus YOL012C, strain htz1 0.612 | S. cerevisiae deletion strains, locus YOL147C, strain pex11, stronger effect = lower value 0.998 | S. cerevisiae deletion strains, locus YOR061W, strain CKA2, stronger effect = lower value 1.06 | S. cerevisiae deletion strains, locus YOR069W, strain VPS5, stronger effect = lower value 1.01 | S. cerevisiae deletion strains, locus YOR136W, strain idh2, stronger effect = lower value 0.996 | S. cerevisiae deletion strains, locus YOR144C, strain elg1, stronger effect = lower value 1 | S. cerevisiae deletion strains, locus YOR184W, strain ser1, stronger effect = lower value 1.04 | S. cerevisiae deletion strains, locus YOR316C, strain cot1, stronger effect = lower value 0.989 | [14] 1.01 | S. cerevisiae deletion strains, locus YPR119W, strain clb2, stronger effect = lower value 0.987 | S. cerevisiae deletion strains, locus YPR141C, strain kar3, stronger effect = lower value 1 | S. cerevisiae deletion strains, locus YPR163C, strain tif3, stronger effect = lower value 1 | S. cerevisiae deletion strains, locus YPR167C, strain met16, stronger effect = lower value 0.985 | S. cerevisiae deletion strains, strain wtn01, stronger effect = lower value 1.01 | S. cerevisiae strains, strain wild type, stronger effect = lower value 1.04
